# Values without a mark were called inactive.
# Experiments:
# Experiment in all cases: log2 ratio of Biotin-Ahx-Ub-VS probe labelling (fragment/DMSO); higher = less target engagement (more negative = stronger competition), active = hit call of the paper (q ≤ 0.05, log2 ratio ≤ -1)
# Details in all cases: compound concentration: 200 uM; treatment time: 3 h
# USP19 = target: T1, USP19 (UniProt O94966)
# T1 sequence (whole entry): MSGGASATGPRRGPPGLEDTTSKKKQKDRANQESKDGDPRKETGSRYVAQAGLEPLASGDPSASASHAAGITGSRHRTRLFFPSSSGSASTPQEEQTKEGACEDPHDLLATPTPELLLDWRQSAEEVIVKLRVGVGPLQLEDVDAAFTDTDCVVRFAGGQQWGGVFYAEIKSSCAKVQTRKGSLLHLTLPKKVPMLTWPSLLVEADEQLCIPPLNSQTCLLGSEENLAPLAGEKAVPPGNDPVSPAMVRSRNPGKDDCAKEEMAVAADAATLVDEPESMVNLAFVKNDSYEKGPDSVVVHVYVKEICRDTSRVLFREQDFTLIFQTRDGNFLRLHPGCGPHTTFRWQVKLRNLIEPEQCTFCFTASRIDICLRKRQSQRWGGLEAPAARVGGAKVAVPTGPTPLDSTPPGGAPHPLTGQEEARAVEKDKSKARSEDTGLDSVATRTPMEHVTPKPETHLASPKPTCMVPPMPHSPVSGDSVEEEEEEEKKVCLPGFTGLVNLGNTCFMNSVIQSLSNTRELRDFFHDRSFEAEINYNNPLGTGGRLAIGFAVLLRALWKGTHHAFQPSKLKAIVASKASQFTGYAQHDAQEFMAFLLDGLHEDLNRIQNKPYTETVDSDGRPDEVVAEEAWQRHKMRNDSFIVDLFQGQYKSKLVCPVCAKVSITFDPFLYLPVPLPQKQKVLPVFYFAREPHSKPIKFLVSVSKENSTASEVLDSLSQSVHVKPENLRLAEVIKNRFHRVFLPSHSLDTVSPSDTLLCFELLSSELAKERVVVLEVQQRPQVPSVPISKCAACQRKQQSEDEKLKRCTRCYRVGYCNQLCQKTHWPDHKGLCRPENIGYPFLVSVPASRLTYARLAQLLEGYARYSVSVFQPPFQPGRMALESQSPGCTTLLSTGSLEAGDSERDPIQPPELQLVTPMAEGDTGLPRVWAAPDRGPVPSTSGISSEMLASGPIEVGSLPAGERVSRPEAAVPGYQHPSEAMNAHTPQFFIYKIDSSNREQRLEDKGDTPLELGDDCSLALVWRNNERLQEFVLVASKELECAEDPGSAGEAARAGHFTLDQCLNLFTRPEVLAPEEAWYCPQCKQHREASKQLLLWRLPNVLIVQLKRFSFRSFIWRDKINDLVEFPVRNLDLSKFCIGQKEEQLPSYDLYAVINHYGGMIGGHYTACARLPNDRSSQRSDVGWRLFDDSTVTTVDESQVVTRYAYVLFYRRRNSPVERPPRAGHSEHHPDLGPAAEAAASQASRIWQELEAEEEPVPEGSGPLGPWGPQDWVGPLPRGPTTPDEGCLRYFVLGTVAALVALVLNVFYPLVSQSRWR
# In short: (§1)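 Labelled DUBs from HEK293T lysate were NeutrAvidin-enriched, digested with LysC and trypsin, and run by diaPASEF LC-MS/MS. Before that, each 495 µg sample in Tris/CHAPS/IGEPAL buffer with protease inhibitors was treated in triplicate with fragment at 200 µM or vehicle for 3 h, then with Biotin-Ahx-Ub-VS at 0.5 µM final for 1 h. Values are average log2 ratios of fragment over vehicle by unpaired t-test, based on global-median-normalised Spectronaut label-free quantities from proteins with ≥2 unique peptides.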
# USP24 = USP24 (UniProt Q9UPU5)
# In short: as §1
# USP25 = target: T2, USP25 (UniProt Q9UHP3)
# T2 sequence (whole entry): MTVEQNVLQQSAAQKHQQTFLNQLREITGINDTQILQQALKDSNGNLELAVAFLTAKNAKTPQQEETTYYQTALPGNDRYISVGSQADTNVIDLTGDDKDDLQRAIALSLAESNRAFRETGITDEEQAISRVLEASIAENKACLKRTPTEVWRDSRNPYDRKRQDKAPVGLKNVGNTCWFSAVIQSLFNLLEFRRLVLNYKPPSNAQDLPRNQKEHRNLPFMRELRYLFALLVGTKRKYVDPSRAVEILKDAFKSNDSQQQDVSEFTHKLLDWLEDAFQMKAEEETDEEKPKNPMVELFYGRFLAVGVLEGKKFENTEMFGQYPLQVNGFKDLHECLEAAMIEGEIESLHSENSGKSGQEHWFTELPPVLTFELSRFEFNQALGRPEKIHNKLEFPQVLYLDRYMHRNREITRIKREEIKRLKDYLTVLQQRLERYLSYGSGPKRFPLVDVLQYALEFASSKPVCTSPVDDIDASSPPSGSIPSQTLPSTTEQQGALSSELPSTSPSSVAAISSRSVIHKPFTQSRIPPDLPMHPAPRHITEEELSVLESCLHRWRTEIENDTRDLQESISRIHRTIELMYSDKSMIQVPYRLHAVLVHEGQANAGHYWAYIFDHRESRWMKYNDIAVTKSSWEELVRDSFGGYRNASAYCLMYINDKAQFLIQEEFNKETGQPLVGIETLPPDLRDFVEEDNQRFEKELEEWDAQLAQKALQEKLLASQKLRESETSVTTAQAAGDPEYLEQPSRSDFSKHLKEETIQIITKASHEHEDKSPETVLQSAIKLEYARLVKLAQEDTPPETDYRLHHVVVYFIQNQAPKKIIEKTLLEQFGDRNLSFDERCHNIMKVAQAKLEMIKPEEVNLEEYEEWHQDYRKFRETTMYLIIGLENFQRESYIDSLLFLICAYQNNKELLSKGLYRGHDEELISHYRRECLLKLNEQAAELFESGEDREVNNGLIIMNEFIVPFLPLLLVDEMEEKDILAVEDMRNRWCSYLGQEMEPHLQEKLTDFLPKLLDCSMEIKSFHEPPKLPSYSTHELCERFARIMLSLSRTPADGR
# In short: as §1
# USP28 = target: T3, USP28 (UniProt Q96RU2)
# T3 sequence (whole entry): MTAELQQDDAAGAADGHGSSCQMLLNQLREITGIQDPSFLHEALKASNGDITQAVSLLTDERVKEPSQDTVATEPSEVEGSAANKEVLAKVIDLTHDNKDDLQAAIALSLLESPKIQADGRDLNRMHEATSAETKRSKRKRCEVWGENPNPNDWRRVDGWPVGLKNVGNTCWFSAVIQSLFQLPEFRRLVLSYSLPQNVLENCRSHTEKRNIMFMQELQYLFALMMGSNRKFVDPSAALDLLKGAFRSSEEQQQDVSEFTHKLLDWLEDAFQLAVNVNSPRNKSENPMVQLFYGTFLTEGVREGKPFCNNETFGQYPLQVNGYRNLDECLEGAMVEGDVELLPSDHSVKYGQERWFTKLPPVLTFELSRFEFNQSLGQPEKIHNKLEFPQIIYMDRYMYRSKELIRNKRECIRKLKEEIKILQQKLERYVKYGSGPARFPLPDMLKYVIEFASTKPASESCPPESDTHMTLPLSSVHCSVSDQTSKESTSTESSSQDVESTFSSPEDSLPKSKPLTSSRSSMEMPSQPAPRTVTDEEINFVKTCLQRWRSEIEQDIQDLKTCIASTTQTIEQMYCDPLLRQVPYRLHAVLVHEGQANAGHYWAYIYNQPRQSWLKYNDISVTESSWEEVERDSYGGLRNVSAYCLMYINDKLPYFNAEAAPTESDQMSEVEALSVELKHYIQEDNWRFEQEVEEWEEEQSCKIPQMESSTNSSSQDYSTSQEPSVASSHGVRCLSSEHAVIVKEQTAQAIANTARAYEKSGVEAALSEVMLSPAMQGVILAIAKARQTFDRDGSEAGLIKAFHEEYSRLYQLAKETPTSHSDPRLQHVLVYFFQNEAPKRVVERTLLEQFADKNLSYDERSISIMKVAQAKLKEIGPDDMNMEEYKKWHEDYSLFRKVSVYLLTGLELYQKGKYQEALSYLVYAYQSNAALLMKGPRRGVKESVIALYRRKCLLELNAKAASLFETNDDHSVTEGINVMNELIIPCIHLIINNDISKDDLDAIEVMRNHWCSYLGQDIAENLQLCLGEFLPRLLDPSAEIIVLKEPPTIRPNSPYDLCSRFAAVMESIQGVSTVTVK
# In short: as §1
# USP24, sequence (Q9UPU5 whole entry): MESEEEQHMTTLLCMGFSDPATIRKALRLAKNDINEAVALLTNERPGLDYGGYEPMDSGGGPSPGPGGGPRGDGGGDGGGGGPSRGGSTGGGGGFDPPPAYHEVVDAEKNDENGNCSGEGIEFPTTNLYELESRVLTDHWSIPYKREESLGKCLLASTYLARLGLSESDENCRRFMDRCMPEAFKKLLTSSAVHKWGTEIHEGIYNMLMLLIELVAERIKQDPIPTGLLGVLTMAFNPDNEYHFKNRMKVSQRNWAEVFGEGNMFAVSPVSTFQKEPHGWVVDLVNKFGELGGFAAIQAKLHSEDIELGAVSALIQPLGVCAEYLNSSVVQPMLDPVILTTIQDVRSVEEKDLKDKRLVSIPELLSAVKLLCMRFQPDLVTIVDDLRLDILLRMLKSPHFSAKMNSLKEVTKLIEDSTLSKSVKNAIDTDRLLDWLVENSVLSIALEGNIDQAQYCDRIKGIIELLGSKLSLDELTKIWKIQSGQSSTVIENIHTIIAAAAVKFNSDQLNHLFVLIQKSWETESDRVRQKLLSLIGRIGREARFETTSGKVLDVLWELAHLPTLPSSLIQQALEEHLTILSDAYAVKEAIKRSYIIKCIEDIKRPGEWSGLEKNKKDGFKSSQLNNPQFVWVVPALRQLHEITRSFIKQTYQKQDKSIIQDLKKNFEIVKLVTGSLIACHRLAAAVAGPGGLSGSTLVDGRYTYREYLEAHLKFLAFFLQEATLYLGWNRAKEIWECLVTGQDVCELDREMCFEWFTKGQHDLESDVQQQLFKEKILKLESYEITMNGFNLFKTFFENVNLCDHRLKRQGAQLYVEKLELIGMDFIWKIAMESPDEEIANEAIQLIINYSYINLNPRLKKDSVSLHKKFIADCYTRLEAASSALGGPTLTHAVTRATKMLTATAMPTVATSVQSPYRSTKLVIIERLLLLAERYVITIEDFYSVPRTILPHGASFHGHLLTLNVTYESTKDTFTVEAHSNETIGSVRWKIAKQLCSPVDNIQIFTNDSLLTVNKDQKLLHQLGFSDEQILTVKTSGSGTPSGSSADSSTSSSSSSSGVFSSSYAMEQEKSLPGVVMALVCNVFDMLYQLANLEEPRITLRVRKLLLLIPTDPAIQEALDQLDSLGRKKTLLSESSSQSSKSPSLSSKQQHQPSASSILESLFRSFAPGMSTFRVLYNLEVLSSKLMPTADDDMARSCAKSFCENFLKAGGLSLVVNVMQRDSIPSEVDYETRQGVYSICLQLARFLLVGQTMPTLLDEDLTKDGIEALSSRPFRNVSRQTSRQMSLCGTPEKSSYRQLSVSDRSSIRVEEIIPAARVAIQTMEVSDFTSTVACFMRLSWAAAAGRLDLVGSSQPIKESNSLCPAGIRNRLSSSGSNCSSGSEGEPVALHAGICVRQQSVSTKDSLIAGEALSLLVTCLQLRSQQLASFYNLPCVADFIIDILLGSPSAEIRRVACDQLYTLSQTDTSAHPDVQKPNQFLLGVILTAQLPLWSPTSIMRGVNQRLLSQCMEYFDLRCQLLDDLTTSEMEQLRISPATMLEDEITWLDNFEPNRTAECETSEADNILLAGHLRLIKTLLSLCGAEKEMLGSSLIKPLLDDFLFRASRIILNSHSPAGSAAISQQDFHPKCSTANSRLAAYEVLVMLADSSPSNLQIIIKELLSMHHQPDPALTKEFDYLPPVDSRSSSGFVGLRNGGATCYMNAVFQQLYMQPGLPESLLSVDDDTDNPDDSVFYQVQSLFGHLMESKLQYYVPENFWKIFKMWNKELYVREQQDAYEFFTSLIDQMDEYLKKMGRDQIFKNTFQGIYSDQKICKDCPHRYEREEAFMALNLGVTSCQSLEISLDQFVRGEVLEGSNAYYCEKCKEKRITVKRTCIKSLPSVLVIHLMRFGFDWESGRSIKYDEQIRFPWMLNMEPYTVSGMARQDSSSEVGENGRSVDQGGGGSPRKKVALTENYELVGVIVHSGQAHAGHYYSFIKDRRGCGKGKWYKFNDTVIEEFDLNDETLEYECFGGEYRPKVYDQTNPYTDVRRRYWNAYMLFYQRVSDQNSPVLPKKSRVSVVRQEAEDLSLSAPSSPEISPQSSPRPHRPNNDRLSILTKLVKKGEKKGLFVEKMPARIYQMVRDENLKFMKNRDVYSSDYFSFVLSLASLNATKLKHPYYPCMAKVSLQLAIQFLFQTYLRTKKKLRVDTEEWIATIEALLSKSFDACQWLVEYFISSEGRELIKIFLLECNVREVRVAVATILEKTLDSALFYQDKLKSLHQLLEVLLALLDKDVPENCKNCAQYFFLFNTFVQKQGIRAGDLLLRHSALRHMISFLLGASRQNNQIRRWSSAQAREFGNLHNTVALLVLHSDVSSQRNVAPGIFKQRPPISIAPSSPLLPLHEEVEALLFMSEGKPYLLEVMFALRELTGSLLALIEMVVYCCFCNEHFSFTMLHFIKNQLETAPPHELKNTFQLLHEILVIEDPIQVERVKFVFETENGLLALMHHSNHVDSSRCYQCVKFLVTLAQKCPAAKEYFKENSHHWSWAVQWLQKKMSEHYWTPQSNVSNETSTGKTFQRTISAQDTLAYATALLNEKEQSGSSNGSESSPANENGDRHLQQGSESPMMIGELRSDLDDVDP
compound,measurement,setting,value
Cc1c(C#N)c(NC(=O)CCl)n(Cc2ccco2)c1C,log2 ratio of Biotin-Ahx-Ub-VS probe labelling,USP19,-0.239
same,log2 ratio of Biotin-Ahx-Ub-VS probe labelling,USP24,-0.837
same,log2 ratio of Biotin-Ahx-Ub-VS probe labelling,USP25,-1.24 (active)
same,log2 ratio of Biotin-Ahx-Ub-VS probe labelling,USP28,-1.76 (active)
